Assay [1] is described as follows: ATG_CRE_CIS: Attagene CIS-FACTORIAL HepG2 Assay for human cAMP Responsive Element (CRE) binding protein 3 (AID 2282926). The note with it: HepG2 CRE cis-reporter, Attagene multiplexed mRNA; actives raise or lower the signal. In outline:
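Induced reporter mRNA from a CRE cis element, measured in HepG2 among many multiplexed units at 24 h. Detection used RT-PCR plus capillary electrophoresis of fluorescent fragments; DMSO served as negative control.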

Assay [2] addresses CCAAT/enhancer-binding protein beta (Homo sapiens) (UniProt P17676). Description: ATG_C_EBP_CIS: Attagene CIS-FACTORIAL HepG2 Assay for human CCAAT/Enhancer Binding Protein (C/EBP) beta (AID 2282927). To be noted: HepG2 Attagene cis-factorial transcription factor reporter; actives raise or lower the signal. The procedure, abridged:
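Endogenous C/EBPb-driven reporter transcripts measured in transfected human HepG2 cells at 24 h via RT-PCR and capillary electrophoresis of labelled fragments. Activity fitted in both directions relative to DMSO baseline.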

A short description of assay [3]: ATG_CMV_CIS: Attagene CIS-FACTORIAL HepG2 Assay for human CMV (Internal Marker) (AID 2282928).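 Note: endpoint acts as a background internal control marker rather than a target.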 To be noted: HepG2 CMV promoter reporter, transcription factor profiling; actives raise or lower the signal. In outline: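 Fluorescence intensity of RT-PCR-derived reporter fragments, resolved by capillary electrophoresis, gives the signal. HepG2 liver cells bearing transfected cis-element reporters were treated 24 h; activity in either direction was fit relative to DMSO-treated controls.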

A short description of assay [4]: ATG_DR4_LXR_CIS: Attagene CIS-FACTORIAL HepG2 Assay for human Liver X Receptor (LXR), DR4 submotif (AID 2282929). To be noted: HepG2 Attagene DR4 cis-reporter, mRNA transcription; actives raise or lower the signal. In outline:
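Readout: reporter transcript fluorescence after RT-PCR and capillary electrophoresis, fitted bidirectionally against DMSO controls. Human HepG2 liver cells carried transiently transfected multiplexed reporter constructs; endogenous transcription factor activity measured 24 h post-dosing.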

The target of assay [5] is Aryl hydrocarbon receptor (Homo sapiens) (UniProt P35869). Briefly: ATG_Ahr_CIS: Attagene CIS-FACTORIAL HepG2 Assay for human Aryl Hydrocarbon Receptor (Ahr) (AID 2282930). To be noted: HepG2 AhR cis-factorial reporter transcription; actives raise or lower the signal. The procedure, abridged:
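Reporter mRNA levels, quantified by RT-PCR and fluorescent capillary electrophoresis, reflect endogenous AhR transcriptional activity in HepG2 cells carrying transfected cis-promoter reporter constructs. Readout at 24 h post-dose; gain or loss fitted against DMSO baseline.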

The nature of assay [6]: ATG_AP_1_CIS: Attagene CIS-FACTORIAL HepG2 Assay for human Activator Protein 1 (AP-1) (AID 2282931). To be noted: HepG2 Attagene cis-factorial AP-1 reporter mRNA; actives raise or lower the signal. The procedure, abridged:
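Reporter transcripts were measured 24 h after dosing by RT-PCR and capillary electrophoresis of fluorescent fragments. Cells: HepG2 carrying transfected cis-regulated reporter constructs reading endogenous factor activity. Gain or loss fitted against DMSO.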

Assay [7] is described as follows: ATG_AP_2_CIS: Attagene CIS-FACTORIAL HepG2 Assay for human Activator Protein 2 (AP-2) (AID 2282932). To be noted: HepG2 AP-2 cis-reporter, Attagene transcription factor profiling; actives raise or lower the signal. The procedure, abridged:
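Endogenous transcription factor activity is reported through transfected multiplex reporter constructs in HepG2, after 24 h of compound exposure. Transcripts were quantified by RT-PCR and capillary electrophoresis of fluorescent fragments. Bidirectional fit against DMSO.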

Assay [8] can be described thus: ATG_BRE_CIS: Attagene CIS-FACTORIAL HepG2 Assay for human Bone Morphogenetic Protein (BMP) Response Element (BRE) (AID 2282933). To be noted: HepG2 BMP response element reporter, Attagene transcription factor profiling; actives raise or lower the signal. The procedure, abridged: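 Multiplexed cis-reporter assay, HepG2, 24 h exposure. mRNA from reporter units quantified via RT-PCR/CE; DMSO baseline; bidirectional curve fit.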

Assay [9] has as its target Retinoic acid receptor alpha (Homo sapiens) (UniProt P10276). Briefly: ATG_DR5_RAR_CIS: Attagene CIS-FACTORIAL HepG2 Assay for human Retinoic Acid Receptor Alpha (RARE), DR5 submotif (AID 2282934). The note with it: HepG2 Attagene cis-factorial RARE DR5 reporter, mRNA; actives raise or lower the signal. The procedure, abridged: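 Reporter transcripts from a DR5-regulated unit, measured via RT-PCR plus capillary electrophoresis, reflect endogenous RAR activity in transiently transfected human HepG2 liver cells. Exposure lasted 24 h; gain or loss of signal scored against DMSO.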

Assay [10] deals with Transcription factor E2F1 (Homo sapiens) (UniProt Q01094). Description: ATG_E2F_CIS: Attagene CIS-FACTORIAL HepG2 Assay for human E2F Transcription Factor 1 (AID 2282935). To be noted: HepG2 Attagene cis-reporter, E2F reporter RNA transcripts; actives raise or lower the signal. In outline: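 Gain or loss of reporter transcript, fitted against DMSO, reflects E2F1-driven transcription. Transiently transfected HepG2 dosed 24 h before RNA isolation. Quantified by fluorescent RT-PCR products separated by capillary electrophoresis.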

Assay [11] in a line: ATG_E_Box_CIS: Attagene CIS-FACTORIAL HepG2 Assay for human Enhancer Box (E-box) (AID 2282936). To be noted: HepG2 E-box cis-reporter transcription, actives raise or lower the signal. The procedure, abridged:
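E-box-driven reporter transcripts measured in transiently transfected HepG2 after 24 h exposure: RNA reverse-transcribed, PCR-amplified, fluorescently labelled, digested and resolved by capillary electrophoresis. Gain or loss relative to DMSO.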

A short description of assay [12]: ATG_M_61_CIS: Attagene CIS-FACTORIAL HepG2 Assay for M61 Transcription Factor (Internal Marker) (AID 2282937). To be noted: HepG2 Attagene CIS-FACTORIAL M61 internal marker reporter; actives raise or lower the signal. The procedure, abridged: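 Readout: fluorescent reporter mRNA fragments resolved by capillary electrophoresis after RT-PCR. Transiently transfected human HepG2 cells carried MRTU constructs reporting endogenous TF activity; 24 h chemical exposure; gain or loss of signal fitted relative to DMSO.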

Assay [13] in a line: ATG_EGR_CIS: Attagene CIS-FACTORIAL HepG2 Assay for human Early Growth Response 1 (EGR1) (AID 2282938). To be noted: HepG2 Attagene CIS-FACTORIAL EGR reporter mRNA; actives raise or lower the signal. In outline:
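Read-out: fluorescent reporter-mRNA fragments resolved by capillary electrophoresis after RT-PCR, 24 h post-dose in transiently transfected HepG2. Endogenous transcription-factor activity reported via cis-element-regulated reporter units; gain or loss fitted relative to DMSO.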

A short description of assay [14]: ATG_M_19_CIS: Attagene CIS-FACTORIAL HepG2 Assay for M19 Transcription Factor (Internal Marker) (AID 2282939). To be noted: HepG2 Attagene CIS-FACTORIAL M19 internal marker reporter; actives raise or lower the signal. The procedure, abridged: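 Signals come from fluorescence of labelled reporter-specific PCR fragments resolved by capillary electrophoresis, following 24 h treatment of HepG2 cells transfected with cis-promoter reporter units; activity was fitted in both directions relative to DMSO.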

Assay [15] is described as follows: ATG_ERE_CIS: Attagene CIS-FACTORIAL HepG2 Assay for Estrogen Response Element (ERE) (AID 2282940). To be noted: HepG2 ERE cis-reporter, Attagene RNA transcript; actives raise or lower the signal. In outline: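 Fluorescence of capillary-separated, FAM-labelled reporter cDNA fragments indicates reporter mRNA levels in HepG2 cells exposed to chemicals for 24 h. Transient transfection with cis-regulated units; data fitted in both directions against DMSO.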

In assay [16] the target is Hepatocyte nuclear factor 3-beta (Homo sapiens) (UniProt Q9Y261). Description: ATG_FoxA2_CIS: Attagene CIS-FACTORIAL HepG2 Assay for human Forkhead box A2 (FOXA2) (AID 2282942). The note with it: HepG2 cis-reporter transcription factor activity, 24 h; actives raise or lower the signal. In outline: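 Readout: fluorescent reporter transcripts resolved by capillary electrophoresis after RT-PCR. Transiently transfected HepG2, 24 h compound exposure, endogenous TF activity at cis promoter elements. Gain or loss of signal fitted relative to DMSO.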

A short description of assay [17]: ATG_FoxO_CIS: Attagene CIS-FACTORIAL HepG2 Assay for human Forkhead box O (FoxO) (AID 2282943). To be noted: HepG2 Attagene cis-reporter, FoxO element, mRNA; actives raise or lower the signal. In outline: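 Endogenous transcription factor activity read from multiplexed cis-promoter reporter transcripts in transiently transfected HepG2, 24 h after dosing. Reporter RNA measured via RT-PCR plus capillary electrophoresis of FAM-labeled products; gain or loss relative to DMSO.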

Assay [18] is described as follows: ATG_GATA_CIS: Attagene CIS-FACTORIAL HepG2 Assay for human GATA Binding Protein (AID 2282944). To be noted: HepG2 GATA cis-element reporter, Attagene multiplex mRNA; actives raise or lower the signal. In outline:
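After transfecting HepG2 cells with multiple cis-regulated reporter units, chemicals are dosed for 24 h; isolated RNA undergoes RT-PCR and fluorescent labeling before capillary electrophoresis, with activity expressed against DMSO.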

Assay [19] is described as follows: ATG_GLI_CIS: Attagene CIS-FACTORIAL HepG2 Assay for human Zinc Finger Protein GLI1 (AID 2282945). To be noted: HepG2, Attagene cis-factorial reporter mRNA, GLI element; actives raise or lower the signal. In outline:
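Bidirectional curve fits relative to DMSO, using reporter mRNA levels from RT-PCR plus capillary electrophoresis. Cells were HepG2 transiently carrying cis-regulated reporter constructs, harvested 24 h after dosing.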

A short description of assay [20]: ATG_Ets_CIS: Attagene CIS-FACTORIAL HepG2 Assay for human Erythroblast Transformation Specific (ETS) (AID 2282941). To be noted: HepG2 ETS cis-reporter transcription, actives raise or lower the signal. The procedure, abridged:
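Multiplexed reporter transcript profiling: HepG2, 24 h treatment, total RNA to cDNA, PCR, 6-FAM labelling, HpaI cut, capillary electrophoresis. Gain- or loss-of-signal fitted against DMSO.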

Each structure is given as a SMILES string. Calls of active or inactive are those of the source. Rule for the calls: active = hit-call score of the fitted dose curve at least 0.9, where 1 is the maximum; inactive = score below 0.9.

Chain of CCAAT/enhancer-binding protein beta (Homo sapiens) (P17676 whole entry, looked up, the tested form may be a part): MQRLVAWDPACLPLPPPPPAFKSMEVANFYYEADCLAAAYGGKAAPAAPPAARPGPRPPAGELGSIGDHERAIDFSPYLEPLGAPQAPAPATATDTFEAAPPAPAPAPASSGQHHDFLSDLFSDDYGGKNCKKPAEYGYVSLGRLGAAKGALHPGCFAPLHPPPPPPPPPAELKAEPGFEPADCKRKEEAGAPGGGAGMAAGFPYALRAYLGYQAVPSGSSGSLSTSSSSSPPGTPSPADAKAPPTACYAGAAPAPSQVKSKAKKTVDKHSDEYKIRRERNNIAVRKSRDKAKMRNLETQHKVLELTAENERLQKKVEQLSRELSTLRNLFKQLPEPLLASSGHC
Chain of Aryl hydrocarbon receptor (Homo sapiens) (P35869 whole entry, looked up): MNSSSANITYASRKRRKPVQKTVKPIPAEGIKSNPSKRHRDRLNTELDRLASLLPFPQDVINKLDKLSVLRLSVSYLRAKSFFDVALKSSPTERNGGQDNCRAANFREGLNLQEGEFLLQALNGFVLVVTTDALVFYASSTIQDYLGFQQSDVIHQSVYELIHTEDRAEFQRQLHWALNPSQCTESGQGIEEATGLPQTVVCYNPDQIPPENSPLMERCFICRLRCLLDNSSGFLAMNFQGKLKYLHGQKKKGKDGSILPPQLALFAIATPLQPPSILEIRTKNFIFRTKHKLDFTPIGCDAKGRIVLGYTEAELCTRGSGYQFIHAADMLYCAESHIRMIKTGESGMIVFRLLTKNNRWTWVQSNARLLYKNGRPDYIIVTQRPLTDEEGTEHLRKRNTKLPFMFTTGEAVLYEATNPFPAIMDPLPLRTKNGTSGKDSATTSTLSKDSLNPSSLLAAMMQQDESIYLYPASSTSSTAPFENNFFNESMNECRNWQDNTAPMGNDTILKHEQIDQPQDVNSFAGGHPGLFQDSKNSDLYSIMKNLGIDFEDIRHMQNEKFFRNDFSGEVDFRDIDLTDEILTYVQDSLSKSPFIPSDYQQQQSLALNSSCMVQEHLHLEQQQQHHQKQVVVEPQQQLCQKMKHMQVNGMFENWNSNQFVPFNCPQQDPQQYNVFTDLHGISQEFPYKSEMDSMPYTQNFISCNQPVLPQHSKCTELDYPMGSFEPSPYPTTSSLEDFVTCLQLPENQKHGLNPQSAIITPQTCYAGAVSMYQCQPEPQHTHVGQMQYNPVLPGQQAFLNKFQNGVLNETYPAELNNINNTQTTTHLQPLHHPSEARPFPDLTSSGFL
Chain of Retinoic acid receptor alpha (Homo sapiens) (P10276 whole entry, looked up): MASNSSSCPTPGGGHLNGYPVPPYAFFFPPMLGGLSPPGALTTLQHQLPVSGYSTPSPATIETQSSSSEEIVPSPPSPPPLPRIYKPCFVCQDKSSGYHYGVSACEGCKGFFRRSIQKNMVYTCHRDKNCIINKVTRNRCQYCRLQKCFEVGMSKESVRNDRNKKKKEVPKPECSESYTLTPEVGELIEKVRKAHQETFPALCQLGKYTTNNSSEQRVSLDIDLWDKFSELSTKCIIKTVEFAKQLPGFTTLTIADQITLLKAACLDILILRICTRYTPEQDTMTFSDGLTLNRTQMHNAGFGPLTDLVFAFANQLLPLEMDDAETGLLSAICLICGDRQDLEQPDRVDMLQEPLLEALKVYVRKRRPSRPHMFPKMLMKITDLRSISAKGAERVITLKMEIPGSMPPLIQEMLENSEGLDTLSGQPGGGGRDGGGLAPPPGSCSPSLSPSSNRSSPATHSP
Chain of Transcription factor E2F1 (Homo sapiens) (Q01094 whole entry, looked up): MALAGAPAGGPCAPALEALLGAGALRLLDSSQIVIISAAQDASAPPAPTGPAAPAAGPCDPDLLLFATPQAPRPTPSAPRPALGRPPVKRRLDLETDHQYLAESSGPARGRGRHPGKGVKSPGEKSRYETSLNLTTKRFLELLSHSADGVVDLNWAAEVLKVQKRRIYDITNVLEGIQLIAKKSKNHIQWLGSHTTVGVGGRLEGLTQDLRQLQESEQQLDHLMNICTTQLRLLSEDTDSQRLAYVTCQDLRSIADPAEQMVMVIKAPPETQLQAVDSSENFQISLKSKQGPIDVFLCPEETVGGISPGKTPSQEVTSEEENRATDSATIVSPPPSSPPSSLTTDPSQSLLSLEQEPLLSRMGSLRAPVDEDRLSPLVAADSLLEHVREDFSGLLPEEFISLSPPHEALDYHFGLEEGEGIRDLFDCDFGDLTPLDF
Chain of Hepatocyte nuclear factor 3-beta (Homo sapiens) (Q9Y261 whole entry, looked up): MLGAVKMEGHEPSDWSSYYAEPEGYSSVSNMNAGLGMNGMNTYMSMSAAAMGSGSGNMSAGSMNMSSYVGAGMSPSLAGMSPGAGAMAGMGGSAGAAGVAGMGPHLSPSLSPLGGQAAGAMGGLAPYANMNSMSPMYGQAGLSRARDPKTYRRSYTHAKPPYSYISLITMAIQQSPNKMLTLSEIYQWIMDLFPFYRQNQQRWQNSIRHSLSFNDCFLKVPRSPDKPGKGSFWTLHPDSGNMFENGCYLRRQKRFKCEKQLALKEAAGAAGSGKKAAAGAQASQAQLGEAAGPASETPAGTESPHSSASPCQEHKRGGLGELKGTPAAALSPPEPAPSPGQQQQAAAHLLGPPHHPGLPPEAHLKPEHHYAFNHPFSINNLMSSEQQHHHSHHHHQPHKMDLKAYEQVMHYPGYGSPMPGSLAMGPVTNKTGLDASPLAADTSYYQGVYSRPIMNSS

Broadly, the AC50 is the midpoint of the concentration-response curve, whichever way the signal moves. On to `c1ccc(CCCc2ccncc2)cc1`, for which the compound was called inactive in [1], in assay [2], in [4], in assay [5], in [9] and in assay [10]. Also, the result in [11], in assay [12], in assay [13], in [14], in assay [15] and in [16] was inactive. In addition, the call in assay [17], in assay [18] and in [19] was inactive. Further, the AC50 is 43.2 µM (active) in assay [3], 37.7 µM (active) in assay [6], 100 µM (active) in assay [7] and 93.3 µM (active) in assay [8].
Take `CCCC(C)CCC(C)=O` (centres undefined): the compound was classed as inactive in assay [1], in assay [2], in assay [3], in assay [4], in assay [5] and in assay [6]. Moreover, the call in assay [7], in assay [8], in [9], in [10], in [11] and in [12] was inactive. The call in assay [13], in assay [14], in assay [15], in assay [20], in assay [17] and in assay [19] was inactive.
As for `NC(=O)NNC(N)=O`, the compound was called inactive in assay [1], in [2], in assay [3], in [4], in assay [5] and in assay [6]. Further, the compound was called inactive in assay [7], in assay [8], in [9], in assay [10], in assay [11] and in [12]. In addition, the call in [13], in [14], in assay [15], in [17], in assay [18] and in assay [19] was inactive.
Take `CC=C1CC2C=CC1C2` (centres undefined): the compound was classed as inactive in assay [1], in assay [2], in assay [3], in [5], in [7] and in [8]. For the same compound, the outcome in [9], in assay [10], in [11], in assay [12], in assay [13] and in assay [14] was inactive. In addition, the compound was classed as inactive in assay [15], in [16], in assay [17], in [18] and in assay [19]. For the same compound, the values for the AC50 in [4] and in [6] were 26.5 µM (active) and 67.1 µM (active), respectively.

The values are drawn from PubChem BioAssay (EPA / NIEHS).
